In PubChem BioAssay AID1159580 (chemical genetic matrix, 2015):
Hit rate of the full screen: of about 5,500 compounds, about 2,000 (36%) were called active. Roughly 18% stayed inconclusive and do not appear here. Cut-off read from the data, not from the text of the source: active = normalized growth mostly below about 0.91 (no sharp cut-off); inconclusive = no clear call, values can overlap the other calls; inactive = mostly above about 0.92. Some of the results follow.

Assay: chemical genetic growth profiling, strain panel (AID 1159580);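 note: tested at 20 µM; growth read once vehicle control cultures reached saturation at 30 °C; 1 = growth at the plate median or of vehicle wells; lower values mean less growth of the strain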
Settings: growth OD
[1] = S. cerevisiae deletion strains, locus YDL101C, strain DUN1, active compounds read low
[2] = S. cerevisiae deletion strains, locus YHR030C, strain SLT2, active compounds read low

Measured: normalized growth

N#CC(C#N)=Cc1ccc(-c2ccccc2C(F)(F)F)o1
inactive: S. cerevisiae deletion strains, locus YAR019C, strain CDC15, active compounds read low 0.947 | S. cerevisiae deletion strains, locus YBL105C, strain PKC1, active compounds read low 0.946 | S. cerevisiae deletion strains, locus YBR135W, strain CKS1, active compounds read low 0.947 | S. cerevisiae deletion strains, locus YBR136W, strain MEC1, active compounds read low 0.947 | S. cerevisiae deletion strains, locus YBR160W, strain CDC28, active compounds read low 0.95 | S. cerevisiae deletion strains, locus YDL017W, strain CDC7, active compounds read low 0.947 | S. cerevisiae deletion strains, locus YDL028C, strain MPS1, active compounds read low 0.954 | [1] 0.925 | S. cerevisiae deletion strains, locus YDL108W, strain KIN28, active compounds read low 0.953 | S. cerevisiae deletion strains, locus YDL132W, strain cdc53, active compounds read low 0.947 | S. cerevisiae deletion strains, locus YDL214C, strain PRR2, active compounds read low 0.901 | S. cerevisiae deletion strains, locus YDR052C, strain DBF4, active compounds read low 0.957 | S. cerevisiae deletion strains, locus YDR054C, strain cdc34, active compounds read low 0.94 | S. cerevisiae deletion strains, locus YDR226W, strain ADK1, active compounds read low 0.943 | S. cerevisiae deletion strains, locus YDR477W, strain SNF1, active compounds read low 0.913 | S. cerevisiae deletion strains, locus YER123W, strain YCK3, active compounds read low 0.876 | S. cerevisiae deletion strains, locus YER133W, strain GLC7, active compounds read low 0.925 | S. cerevisiae deletion strains, locus YFL009W, strain cdc4, active compounds read low 0.94 | S. cerevisiae deletion strains, locus YFL029C, strain CAK1, active compounds read low 0.945 | S. cerevisiae deletion strains, locus YFR003C, strain YPI1, active compounds read low 0.944 | S. cerevisiae deletion strains, locus YFR019W, strain FAB1, active compounds read low 0.898 | S. cerevisiae deletion strains, locus YFR028C, strain CDC14, active compounds read low 0.94 | S. cerevisiae deletion strains, locus YGR040W, strain KSS1, active compounds read low 0.903 | S. cerevisiae deletion strains, locus YGR052W, strain FMP48, active compounds read low 0.871 | S. cerevisiae deletion strains, locus YGR092W, strain DBF2, active compounds read low 0.783 | [2] 0.875 | S. cerevisiae deletion strains, locus YHR079C, strain IRE1, active compounds read low 0.905 | S. cerevisiae deletion strains, locus YHR082C, strain KSP1, active compounds read low 0.906 | S. cerevisiae deletion strains, locus YHR205W, strain SCH9, active compounds read low 0.784 | S. cerevisiae deletion strains, locus YIL147C, strain SLN1, active compounds read low 0.948 | S. cerevisiae deletion strains, locus YJL095W, strain BCK1, active compounds read low 0.838 | S. cerevisiae deletion strains, locus YJL128C, strain PBS2, active compounds read low 0.866 | S. cerevisiae deletion strains, locus YJL157C, strain FAR1, active compounds read low 0.907 | S. cerevisiae deletion strains, locus YJR016C, strain ILV3, active compounds read low 0.95 | S. cerevisiae deletion strains, locus YJR066W, strain TOR1 (second series), active compounds read low 0.873 | S. cerevisiae deletion strains, locus YJR066W, strain TOR1, active compounds read low 0.893 | S. cerevisiae deletion strains, locus YKL048C, strain ELM1, active compounds read low 0.899 | S. cerevisiae deletion strains, locus YKL067W, strain YNK1, active compounds read low 0.89 | S. cerevisiae deletion strains, locus YKL101W, strain HSL1, active compounds read low 0.873 | S. cerevisiae deletion strains, locus YKL193C, strain SDS22, active compounds read low 0.942 | S. cerevisiae deletion strains, locus YKL203C, strain TOR2, active compounds read low 0.931 | S. cerevisiae deletion strains, locus YLR133W, strain CKI1, active compounds read low 0.891 | S. cerevisiae deletion strains, locus YLR403W, strain SFP1, active compounds read low 0.848 | S. cerevisiae deletion strains, locus YML070W, strain DAK1, active compounds read low 0.894 | S. cerevisiae deletion strains, locus YMR001C, strain CDC5, active compounds read low 0.94 | S. cerevisiae deletion strains, locus YMR205C, strain PFK2 (second series), active compounds read low 0.899 | S. cerevisiae deletion strains, locus YMR277W, strain FCP1, active compounds read low 0.935 | S. cerevisiae deletion strains, locus YNL006W, strain LST8, active compounds read low 0.949 | S. cerevisiae deletion strains, locus YNL020C, strain ARK1, active compounds read low 0.892 | S. cerevisiae deletion strains, locus YNL161W, strain CBK1, active compounds read low 0.941 | S. cerevisiae deletion strains, locus YNL183C, strain NPR1, active compounds read low 0.864 | S. cerevisiae deletion strains, locus YNL207W, strain RIO2, active compounds read low 0.943 | S. cerevisiae deletion strains, locus YNL222W, strain SSU72, active compounds read low 0.951 | S. cerevisiae deletion strains, locus YNL307C, strain MCK1 (second series), active compounds read low 0.788 | S. cerevisiae deletion strains, locus YOL078W, strain AVO1, active compounds read low 0.939 | S. cerevisiae deletion strains, locus YOL136C, strain PFK27, active compounds read low 0.851 | S. cerevisiae deletion strains, locus YOR061W, strain CKA2, active compounds read low 0.907 | S. cerevisiae deletion strains, locus YOR119C, strain RIO1, active compounds read low 0.964 | S. cerevisiae deletion strains, locus YOR231W, strain MKK1, active compounds read low 0.87 | S. cerevisiae deletion strains, locus YOR329C, strain SCD5, active compounds read low 0.944 | S. cerevisiae deletion strains, locus YPL031C, strain PHO85, active compounds read low 0.895 | S. cerevisiae deletion strains, locus YPL153C, strain RAD53, active compounds read low 0.907 | S. cerevisiae deletion strains, locus YPL204W, strain HRR25, active compounds read low 0.88 | S. cerevisiae deletion strains, locus YPL209C, strain IPL1, active compounds read low 0.947 | S. cerevisiae deletion strains, locus YPL256C, strain CLN2, active compounds read low 0.929 | S. cerevisiae deletion strains, locus YPR025C, strain CCL1, active compounds read low 0.948 | S. cerevisiae deletion strains, locus YPR106W, strain ISR1, active compounds read low 0.938 | S. cerevisiae deletion strains, locus YPR111W, strain DBF20, active compounds read low 0.916 | S. cerevisiae deletion strains, strain NNK1, active compounds read low 0.922 | S. cerevisiae deletion strains, strain TSCII, active compounds read low 0.935
active: S. cerevisiae deletion strains, locus YLR113W, strain HOG1, active compounds read low 0.758

N#CC(C#N)=Cc1ccc(-c2cc(C(F)(F)F)ccc2Cl)o1
inactive: S. cerevisiae deletion strains, locus YAL013W, strain DEP1, active compounds read low 1.01 | S. cerevisiae deletion strains, locus YBR229C, strain ROT2, active compounds read low 1.01 | [1] 1.03 | S. cerevisiae deletion strains, locus YDR150W, strain NUM1, active compounds read low 0.993 | S. cerevisiae deletion strains, locus YEL061C, strain CIN8, active compounds read low 0.997 | S. cerevisiae deletion strains, locus YGR078C, strain PAC10, active compounds read low 1.01 | [2] 0.819 | S. cerevisiae deletion strains, locus YHR087W, strain rtc3, active compounds read low 1.02 | S. cerevisiae deletion strains, locus YJL187C, strain SWE1, active compounds read low 0.997 | S. cerevisiae deletion strains, locus YJR043C, strain POL32, active compounds read low 0.989 | S. cerevisiae deletion strains, locus YJR075W, strain HOC1, active compounds read low 0.987 | S. cerevisiae deletion strains, locus YLR039C, strain RIC1, active compounds read low 0.844 | S. cerevisiae deletion strains, locus YLR058C, strain SHM2 (second series), active compounds read low 0.99 | S. cerevisiae deletion strains, locus YLR085C, strain ARP6, active compounds read low 0.797 | S. cerevisiae deletion strains, locus YLR262C, strain YPT6, active compounds read low 0.913 | S. cerevisiae deletion strains, locus YML094W, strain GIM5, active compounds read low 1.08 | S. cerevisiae deletion strains, locus YMR219W, strain ESC1, active compounds read low 0.996 | S. cerevisiae deletion strains, locus YMR263W, strain SAP30, active compounds read low 0.97 | S. cerevisiae deletion strains, locus YMR307W, strain GAS1, active compounds read low 0.786 | S. cerevisiae deletion strains, locus YNL153C, strain GIM3, active compounds read low 1.02 | S. cerevisiae deletion strains, locus YNL298W, strain CLA4 (second series), active compounds read low 0.923 | S. cerevisiae deletion strains, locus YNL322C, strain KRE1, active compounds read low 0.986 | S. cerevisiae deletion strains, locus YNR030W, strain Alg12, active compounds read low 0.962 | S. cerevisiae deletion strains, locus YPL055C, strain LGE1, active compounds read low 1.01 | S. cerevisiae deletion strains, locus YPL241C, strain CIN2, active compounds read low 0.899 | S. cerevisiae deletion strains, locus YPR135W, strain CTF4, active compounds read low 0.944 | S. cerevisiae strains, strain wild type, active compounds read low 0.959
